aSyn yeast inh = qHTS of alpha-syn Inhibitors; Yeast expressing alpha-synuclein, growth rescue, BacTiter-Glo, 24 h; actives 0.14% (n = 370,000); Potency, µM (top dose mostly 46.1 µM), for the others: at the top dose growth rescue (activation), actives largely listed as activators; note: % of control where 0% means no effect; nearly all actives have a fitted effect of over 65% in size
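Screening used galactose-induced yeast with toxic alpha-synuclein levels, exposed to compound for 24 hr at 30 deg C. Cell growth, read with BacTiter-Glo luminescence, gave the measured signal.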
FUS yeast rescue = qHTS for Suppressors of FUS Proteinopathy: Primary screen using FUS-linked yeast assay | S. cerevisiae FUS-expressing, growth rescue, OD600, 24 h | actives 0.24% (n = 390,000) | AID 1347120, 2019 | Potency, µM (highest dose often 76.6 µM), hits mostly activators;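 note: plate controls were DMSO vehicle for no effect and reference control for full effect; nearly all actives have a fitted effect of over 55% in size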
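Quantitative HTS measuring growth restoration of FUS-toxic yeast. Galactose-induced cells (OD 0.005) were exposed 24hr at 30C to compounds at several concentrations, then absorbance at 600 nm was recorded.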
Abeta rescue = qHTS for compounds that reverse cellular toxicity of Amyloid beta (A-beta) peptide in yeast: Primary Screen; Potency, µM (titrated, usually from 46.1 µM), usual class: activators; yeast expressing A-beta42, growth rescue, OD600, 48 h; response scale: 0% DMSO, 100% iron-clioquinol control; AID 1347071, 2019; actives 0.063% (n = 410,000); note: nearly all actives have a fitted effect of over 55% in size
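Yeast growth medium received pinned compounds, then yeast cells expressing toxic A-beta were added; plates incubated at 30 C for 48 hr. Growth read as absorbance at 600 nm, normalized to DMSO and equimolar FeCl3 plus clioquinol controls.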
TDP43 rescue = qHTS of TDP-43 Inhibitors; Potency, µM (highest dose often 46.1 µM), for the others: at the top dose growth rescue (activation), actives largely listed as activators; TDP-43 expressing yeast growth rescue, BacTiter-Glo, 24 h; actives 1.8% (n = 410,000); AID 652104, 2013; note: % of control where 0% means no effect; nearly all actives have a fitted effect of over 50% in size
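Luminescence from BacTiter-Glo reports growth of TDP-43-expressing yeast after 24 hr at 30 deg C with compound. Cells were raffinose-pregrown to mid-log, then seeded in galactose medium at OD600=0.02.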
* hit, by the source's call; i = inactive; ? = inconclusive; / = not tested or not shown. This is a sample that favours compounds with a hit; in the whole collection about 2.1% have one here. Calls come from the whole dose curve; as a rule, active = well fitted curve in the direction sought with a large enough effect; inconclusive = small, poorly fitted or top-dose-only effect, or another doubt; inactive = no such curve, though single readings can be large; an effect the other way counts as inactive or inconclusive. Potency is the fitted concentration of half-maximal effect.

SMILES	aSyn yeast inh	FUS yeast rescue	Abeta rescue	TDP43 rescue
Clc1ccc(CSc2nnc(-c3ccccn3)n2Cc2cccs2)cc1Cl	11%	?	i	?
Cc1nc2ccccc2nc1-c1csc(-c2ccccc2)n1	-4%	/	/	/
O=C(Nc1ccc(F)c(Cl)c1)N1CCC(CN2CCc3ccccc3C2)CC1	/	i	i	-1%
COc1ccccc1CCNC(=O)Cn1ccc2cc(S(=O)(=O)N3CCCCCC3)ccc21	/	i	i	13%
O=C(CC(=O)c1cc(Cl)ccc1O)c1ccccc1	?	i	i	10µM*
CCNC(=O)CN(c1ccc(Cl)cc1)S(=O)(=O)c1ccccc1	-6%	i	i	11µM*
CCC(C)Sc1nnc(NC(=O)c2ccco2)s1 (configuration not stated)	-24%	i	i	13µM*
O=C(COC(=O)c1cc([N+](=O)[O-])ccc1N1CCOCC1)c1ccccc1Cl	10%	i	i	?
O=C(Nc1ccc(OC(F)(F)F)cc1)Nc1c(-c2ccc(C(F)(F)F)cc2)nc2ncccn12	/	i	/	/
O=C(CSc1nnc(-c2ccco2)o1)c1ccccc1Cl	-4%	22µM*	i	?
CCN(CC(=O)Nc1ccc2c(c1)OCCO2)C(=O)/C=C/c1cccc(Br)c1	15%	i	i	13µM*
CN1C(=O)/C(=C/c2cccc(Cl)c2)Sc2ccc(C(=O)N3CCOCC3)cc21	16%	i	i	20µM*
O=S1(=O)c2c(cccc2N2CCC[C@H]2CO)O[C@@H]2CCN1C2	/	i	/	/
COc1ccc(-n2c(SCC(=O)Nc3nccs3)nc3sc4c(c3c2=O)CCN(C)C4)cc1	6%	28µM*	i	-18%
CCOC(=O)c1c(-c2ccc(-c3ccccc3)cc2)csc1NC(=O)CCN1CCOCC1	-28%	?	i	14µM*
COc1ccc(-c2cc(C(=O)Nc3ccc(C)c(N)c3)c3ccccc3n2)cc1	-14%	14µM*	i	?
COc1cccc(C2=CC(=O)C[C@H](c3ccc4c(c3)OCO4)C2)c1OC	-2%	?	i	13µM*
CCOc1ccc(C(=O)Oc2cc(C)[nH]c(=O)c2[N+](=O)[O-])cc1	-9%	i	i	?
O=C1c2ccccc2C(=O)c2c1cccc2-n1nnc2ccccc21	2%	i	i	-14%
Cc1ccc(NC(=O)COC(=O)C2CCN(c3ccc(C(F)(F)F)cn3)CC2)cc1	2%	i	?	25µM*
CCCCCCCCN1C(=O)N2Cc3ccccc3C2CS1(=O)=O (configuration not stated)	/	i	/	/
Cc1cc(/C=C2\SC(=S)NC2=O)c(C)n1-c1cccc(O)c1	1%	i	i	5%
CN(C)CC(=O)Nc1nc(-c2ccccc2)cs1	-18%	i	i	6%
C[C@]12CC[C@@H]3c4ccc(O)cc4CC[C@H]3[C@@H]1CC[C@@H]2O	9%	i	i	?
COc1ccc(C=NN=C2c3ccccc3-c3ccccc32)cc1O	1%	/	i	18µM*
SMILES	aSyn yeast inh	FUS yeast rescue	Abeta rescue	TDP43 rescue
COC(=O)c1cc(OC)c(OC)cc1NC(=S)Nc1cccc(C(C)=O)c1	-7%	i	i	-6%
CCNC(=S)N/N=C/c1cc(C)ccc1C	2%	i	4.5µM*	22%
COCc1cc(C)nc2sc(C(=O)OC)c(N)c12	1%	i	i	13µM*
CC(=O)Nc1c(C)nn(-c2ccccc2)c1N1CCC(C(=O)Nc2cccc(C(F)(F)F)c2)CC1	/	i	?	?
CCNc1nc(NC(C)C)nc(SCCOC(=O)c2ccccc2)n1	-16%	i	i	13µM*
Cc1ccc(S(=O)(=O)Nc2ccc3nc(C)sc3c2)c(C)c1	5%	i	i	13µM*
Cc1cccc(NC(=O)c2ccc([N+](=O)[O-])s2)c1C	2%	i	?	11µM*
COC(=O)[C@]12C[C@H](CC(=O)NCc3cccs3)C(=O)N(Cc3ccccc3)C1=C[C@H](COCc1ccccc1)O[C@@H]2C	/	i	/	/
NC(=S)Nc1ccc2c(c1)OCO2	1%	i	i	5%
Cn1cc(-c2ccc3c(c2)OCO3)c2ccccc21	2%	i	i	25µM*
COc1cc(SC)ccc1C(=O)N1CCN(c2ccccc2F)CC1	1%	i	i	11µM*
CCn1c(=O)n2n(c1=O)[C@H]1C[N+](Cc3ccc4c(c3)OCO4)=C(N)NC1=C(C)C2	/	i	/	/
Cc1ccnc(NC(=O)c2ccc([N+](=O)[O-])s2)c1	5%	i	i	8.9µM*
CCN(CC)C(=O)c1cccc(-c2csc(C(C)(O)c3ccc(F)c(F)c3)n2)c1 (configuration not stated)	1%	?	i	14µM*
CCC(C)NC(=O)C1CCN(S(=O)(=O)c2ccc3[nH]c(=O)oc3c2)CC1 (configuration not stated)	/	i	/	/
Nn1c(SCC(=O)NC2CCCCC2)nnc1-c1cc(-c2ccc(Cl)cc2)n[nH]1	/	i	/	/
CN(Cc1ccccc1Cl)C(=O)CN1C(=O)C2(OCCCO2)c2ccccc21	/	i	/	/
Cc1ccccc1Nc1c2c(nc3nncn13)CCC2	/	i	i	0%
Cc1nn(CCC(=O)NNC(=O)Nc2ccc(Cl)cc2)c(C)c1[N+](=O)[O-]	/	i	/	/
CCCCCCCC(=O)N/N=C/c1ccc([N+](=O)[O-])o1	4%	i	i	20µM*
Cc1ccccc1Cn1nnc2c(=O)[nH]c(C3CCCN(C(=O)c4ccc(C(C)(C)C)cc4)C3)nc21 (configuration not stated)	/	?	i	?
CCCCCCOc1ccc(/C=C/C(=O)Nc2sc3c(c2C(=O)OC)CCC3)cc1OC	/	i	i	18µM*
Cc1ccccc1OCC(=O)Nc1ccc(N2CCN(C(=O)c3ccco3)CC2)cc1	2%	i	?	16µM*
COc1cccc(C(C)NC(=S)NCc2ccc(Cl)cc2)c1 (configuration not stated)	-1%	i	i	10%
CCOc1cccc(C2C=C(c3ccc4c(c3)OCO4)NC(c3ccc(Cl)cc3)N2)c1O (configuration not stated)	2%	/	/	/
Cc1sc2nc(-c3cccnc3)nc(Cl)c2c1-c1ccccc1	-23%	/	i	25µM*
C/C(=N\NC(=O)CSc1nnc(-c2ccccc2)n1-c1ccc(C)cc1)c1ccc(-c2ccccc2)cc1	/	i	/	/
CCOc1ccc(C(C)NC(=S)NCc2ccc(F)cc2)cc1 (configuration not stated)	10%	i	?	?
Cc1cc2ccccc2n1CCNC(=O)c1cccc(Br)c1	/	i	i	?
